# Reference: the supplement of paper PMC9262897, “Low-cost anti-mycobacterial drug discovery using engineered E. coli” (Nature Communications, 2022)
# Where a name gives a salt, the structure may show the parent alone. ± gives the standard deviation of the averaged measurements.
# Assays:
# Assay in all cases: growth (OD600 after 10 h); higher = more growth (less inhibition)
# [1] = system: E. coli TESEC Alr+ wild-type control; details: compound 0.1 mM; raw OD600 reference: median of DMSO wells 0.241, cell-free background 0.041
# Protocol: (§1)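 TESEC Mtb Alr E. coli, or the Alr+ wild-type control, in 384-well plates with Prestwick library compounds at 0.1 mM and 1% DMSO, across arabinose induction levels of 1E3 to 1E7 nM. Growth is read as OD600 after 10 h at 37 °C in triplicate biological replicates.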
# E. coli TESEC Mtb Alr [2] = details: compound 0.1 mM
# Protocol: as §1
# E. coli TESEC Mtb Asd = details: compound 0.1 mM
# Protocol: (§2)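 TESEC E. coli strains in which the native enzyme is deleted and replaced by arabinose-inducible Mtb Asd, DapB, CysH or TrpD, each grown in its selective medium. Strains were screened against the Prestwick library at 0.1 mM and 1% DMSO in 384-well format at low and high arabinose induction. Growth is read as OD600 after 10 h in triplicate.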
# E. coli TESEC Mtb DapB = details: compound 0.1 mM
# Protocol: as §2
# E. coli TESEC Mtb Alr [3] = details: compound 0.1 mM; remark: listed apart in the source
# Protocol: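 TESEC Mtb Alr E. coli (ΔaraC ΔtolC ΔentC Δalr ΔdadX, arabinose-inducible Mtb Alr) or the Alr+ wild-type control strain, grown in defined M9-fructose medium without D-alanine in 96-well plates with Prestwick library compounds at 0.1 mM and 1% DMSO. Low Alr induction is 0.1 µM arabinose and high induction is 10 mM arabinose.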
# [4] = arabinose 1000 nM, raw OD600 reference: median of DMSO wells 0.294, cell-free background 0.041
# [5] = arabinose 10000 nM, raw OD600 reference: median of DMSO wells 0.264, cell-free background 0.041
# [6] = arabinose 100000 nM, raw OD600 reference: median of DMSO wells 0.201, cell-free background 0.041
# [7] = arabinose 1000000 nM, raw OD600 reference: median of DMSO wells 0.193, cell-free background 0.041
# [8] = arabinose 10000000 nM, raw OD600 reference: median of DMSO wells 0.146, cell-free background 0.041
# [9] = arabinose induction (level): High, raw OD600 reference: median of DMSO wells 0.331, cell-free background 0.041
# [10] = arabinose induction (level): Low, raw OD600 reference: median of DMSO wells 0.417, cell-free background 0.041
# [11] = arabinose induction (level): High, raw OD600 reference: median of DMSO wells […], cell-free background 0.041
# [12] = arabinose induction (level): Low, raw OD600 reference: median of DMSO wells 0.227, cell-free background 0.041
# [13] = arabinose 100 nM, raw OD600 reference: median of DMSO wells 0.413, cell-free background 0.052
# [14] = arabinose 10000000 nM, raw OD600 reference: median of DMSO wells […], cell-free background 0.052
SMILES,growth [1],growth (E. coli TESEC Mtb Alr [2]; [4]),growth (E. coli TESEC Mtb Alr [2]; [5]),growth (E. coli TESEC Mtb Alr [2]; [6]),growth (E. coli TESEC Mtb Alr [2]; [7]),growth (E. coli TESEC Mtb Alr [2]; [8]),growth (E. coli TESEC Mtb Asd; [9]),growth (E. coli TESEC Mtb Asd; [10]),growth (E. coli TESEC Mtb DapB; [11]),growth (E. coli TESEC Mtb DapB; [12]),growth (E. coli TESEC Mtb Alr [3]; [13]),growth (E. coli TESEC Mtb Alr [3]; [14])
CCC(C)(CN(C)C)OC(=O)c1ccccc1 (stereo unspecified) [Amyleine hydrochloride],0.233 ± 0.0066,0.252 ± 0.052,0.266 ± 0.0091,0.183 ± 0.011,0.173 ± 0.0043,0.142 ± 0.0057,0.26 ± 0.076,0.435 ± 0.058,0.195 ± 0.027,0.209 ± 0.0057,0.411 ± 0.0066,0.333 ± 0.021
COc1ccccc1OCC(O)CN1CCN(CC(=O)Nc2c(C)cccc2C)CC1 (stereo unspecified) [Ranolazine],0.207 ± 0.0059,0.309 ± 0.036,0.285 ± 0.0092,0.155 ± 0.012,0.178 ± 0.0088,0.135 ± 0.0073,0.171 ± 0.014,0.342 ± 0.085,0.174 ± 0.023,0.226 ± 0.021,0.4233 ± 0.0032,0.301 ± 0.014
COC(=O)[C@H]1[C@H]2C[C@@H]3c4[nH]c5cc(OC)ccc5c4CCN3C[C@H]2C[C@@H](OC(=O)c2cc(OC)c(OC)c(OC)c2)[C@@H]1OC [Reserpine],0.201 ± 0.0092,0.234 ± 0.027,0.223 ± 0.02,0.214 ± 0.012,0.193 ± 0.012,0.214 ± 0.0036,0.333 ± 0.032,0.191 ± 0.0062,0.245 ± 0.0092,0.3 ± 0.038,0.408 ± 0.013,0.112 ± 0.076
CC(=O)N[C@@H](CC(C)C)C(=O)O [N-Acetyl-L-leucine],0.243 ± 0.013,0.292 ± 0.016,0.259 ± 0.004,0.219 ± 0.0097,0.192 ± 0.0042,0.134 ± 0.0046,0.378 ± 0.077,0.476 ± 0.0098,0.206 ± 0.0033,0.205 ± 0.0021,0.41 ± 0.013,0.349 ± 0.0042
CC1=C(/C=C/C(C)=C/C=C/C(C)=C/C(=O)O)C(C)(C)CCC1 [Retinoic acid],0.281 ± 0.008,0.309 ± 0.012,0.262 ± 0.006,0.246 ± 0.0066,0.149 ± 0.006,0.162 ± 0.015,0.355 ± 0.11,0.41 ± 0.0091,0.186 ± 0.0028,0.2256 ± 0.00047,0.45 ± 0.0056,0.301 ± 0.013
COc1ccccc1N1CCN(CC(O)COc2cccc3ccccc23)CC1 (stereo unspecified) [Naftopidil dihydrochloride],0.0455 ± 0.00068,0.0439 ± 0.0023,0.0416 ± 0.00044,0.0537 ± 0.0089,0.0425 ± 0.001,0.0492 ± 0.0015,0.0476 ± 0.00036,0.0516 ± 0.0046,0.0582 ± 0.0019,0.0626 ± 0.0085,0.4077 ± 0.0026,0.0524 ± 0.0021
CCCN(CCC)CCc1cccc2c1CC(=O)N2 [Ropinirole HCl],0.239 ± 0.0025,0.301 ± 0.0083,0.251 ± 0.0073,0.195 ± 0.025,0.18 ± 0.009,0.146 ± 0.0056,0.379 ± 0.066,0.441 ± 0.035,0.198 ± 0.013,0.211 ± 0.025,0.408 ± 0.01,0.366 ± 0.0066
NC(=O)N1c2ccccc2C=Cc2ccccc21 [Carbamazepine],0.241 ± 0.0068,0.281 ± 0.0037,0.239 ± 0.0011,0.182 ± 0.032,0.173 ± 0.0066,0.142 ± 0.00057,0.36 ± 0.013,0.35 ± 0.059,0.194 ± 0.018,0.237 ± 0.046,0.405 ± 0.0088,0.272 ± 0.12
CCOc1ccccc1OC(c1ccccc1)C1CNCCO1 (stereo unspecified) [Reboxetine mesylate],0.203 ± 0.0099,0.265 ± 0.023,0.253 ± 0.012,0.2 ± 0.02,0.15 ± 0.0074,0.1507 ± 0.0007,0.249 ± 0.038,0.296 ± 0.061,0.15 ± 0.0036,0.183 ± 0.021,0.402 ± 0.015,0.336 ± 0.022
O=C(NCCO[N+](=O)[O-])c1cccnc1 [Nicorandil],0.2587 ± 0.0024,0.3 ± 0.021,0.286 ± 0.0046,0.208 ± 0.025,0.213 ± 0.0045,0.153 ± 0.0067,0.362 ± 0.039,0.377 ± 0.057,0.191 ± 0.0086,0.209 ± 0.023,0.4153 ± 0.002,0.3332 ± 0.001
CN(C)CCC=C1c2ccccc2C=Cc2ccccc21 [Cyclobenzaprine hydrochloride],0.1703 ± 0.0014,0.204 ± 0.016,0.247 ± 0.011,0.172 ± 0.011,0.0898 ± 0.0029,0.125 ± 0.0031,0.161 ± 0.0091,0.262 ± 0.022,0.175 ± 0.011,0.203 ± 0.027,0.401 ± 0.0064,0.231 ± 0.018
CN(C)CCOC1=Cc2ccccc2Sc2ccc(Cl)cc21 [Zotepine],0.179 ± 0.011,0.186 ± 0.0076,0.177 ± 0.0016,0.215 ± 0.0073,0.0636 ± 0.0007,0.0782 ± 0.003,0.168 ± 0.0075,0.127 ± 0.018,0.171 ± 0.019,0.1696 ± 0.0015,0.41 ± 0.0042,0.0544 ± 0.0015
Cc1cc(C(C)(C)C)cc(C)c1CC1=NCCN1 [Xylometazoline hydrochloride],0.226 ± 0.0033,0.285 ± 0.0055,0.261 ± 0.01,0.221 ± 0.011,0.164 ± 0.0057,0.161 ± 0.0028,0.272 ± 0.041,0.393 ± 0.066,0.173 ± 0.011,0.252 ± 0.059,0.413 ± 0.015,0.331 ± 0.011
